# Source: the supplement of paper PMC6555819
# Tests used:
# Assay in all cases: PBM binding z-score (relative to random genomic background probes); higher = stronger binding; sequences stand for … in GC…GCGATTGACAGCGTAGAATGAAGG
# [1] = tested on: FXR:RXRa (NR concentration 270 nM, RXRa partner concentration 90 nM)
# Procedure, shortened: (§1)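 Ligand-free nuclear receptor dimers were applied to custom Agilent 4×180K protein-binding microarrays whose double-stranded probes carried direct-repeat seeds, single-nucleotide variants, half-site ablations and random human genomic background sequences in 34-nt variable regions. Incubation lasted 1 h. Binding z-scores were computed against the random background probes from regression-normalized fluorescence.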
# [2] = tested on: LXRa:RXRa (NR concentration 270 nM, RXRa partner concentration 90 nM)
# Procedure, shortened: as §1
# [3] = tested on: LXRa homodimer (NR concentration 270 nM)
# Procedure, shortened: as §1
# [4] = tested on: LXRb:RXRa (NR concentration 270 nM, RXRa partner concentration 90 nM)
# Procedure, shortened: as §1
# [5] = tested on: LXRb homodimer (NR concentration 270 nM)
# Procedure, shortened: as §1
# [6] = tested on: PPARa:RXRa (NR concentration 270 nM, RXRa partner concentration 90 nM)
# Procedure, shortened: as §1
# [7] = tested on: PPARg:RXRa (NR concentration 180 nM, RXRa partner concentration 90 nM)
# Procedure, shortened: as §1
# [8] = tested on: PPARg:RXRa 270nM:90nM, anti-RXR (NR concentration 270 nM, RXRa partner concentration 90 nM)
# Procedure, shortened: as §1
# [9] = tested on: PPARg:RXRa 30nM:10nM, anti-RXR (NR concentration 30 nM, RXRa partner concentration 10 nM)
# Procedure, shortened: as §1
# [10] = tested on: PPARg:RXRa 90nM:30nM, anti-RXR (NR concentration 90 nM, RXRa partner concentration 30 nM)
# Procedure, shortened: as §1
# [11] = tested on: PPARg:RXRa DBDmut IVT, anti-RXR (DBD mutation: RXRa K156A/R161A, NR concentration 270 nM, RXRa partner concentration 90 nM)
# Procedure, shortened: as §1
# [12] = tested on: PPARg:RXRa IVT, anti-PPARg (NR concentration 270 nM, RXRa partner concentration 90 nM)
# Procedure, shortened: as §1
# [13] = tested on: PPARg DBDmut:RXRa IVT, anti-PPARg (DBD mutation: PPARg1 K132A/R137A, NR concentration 270 nM, RXRa partner concentration 90 nM)
# Procedure, shortened: as §1
# [14] = tested on: PPARg DBDmut IVT, anti-PPARg (DBD mutation: PPARg1 K132A/R137A, NR concentration 270 nM)
# Procedure, shortened: as §1
# [15] = tested on: PPARg homodimer (NR concentration 180 nM)
# Procedure, shortened: as §1
# [16] = tested on: PXR:RXRa (NR concentration 270 nM, RXRa partner concentration 90 nM)
# Procedure, shortened: as §1
# [17] = tested on: PXR homodimer (NR concentration 270 nM)
# Procedure, shortened: as §1
# [18] = tested on: RARa:RXR (NR concentration 270 nM, RXRa partner concentration 90 nM)
# Procedure, shortened: as §1
# [19] = tested on: RARa homodimer (NR concentration 270 nM)
# Procedure, shortened: as §1
# [20] = tested on: RARb:RXRa (NR concentration 270 nM, RXRa partner concentration 90 nM)
# Procedure, shortened: as §1
Sequence,PBM binding z-score [1],PBM binding z-score [2],PBM binding z-score [3],PBM binding z-score [4],PBM binding z-score [5],PBM binding z-score [6],PBM binding z-score [7],PBM binding z-score [8],PBM binding z-score [9],PBM binding z-score [10],PBM binding z-score [11],PBM binding z-score [12],PBM binding z-score [13],PBM binding z-score [14],PBM binding z-score [15],PBM binding z-score [16],PBM binding z-score [17],PBM binding z-score [18],PBM binding z-score [19],PBM binding z-score [20]
GTTTGTAGATCAAGGTTAAGAAAGACTAAGCTAA,0.943,1.64,0.556,0.954,0.547,1.84,1.93,2.88,1.48,2.65,1.8,1.93,1.34,0.524,1.43,0.822,1.11,1.21,2.12,1.24
CGAACGAGGGCATGAGGTGATAGCAAATGCCGAT,0.82,0.474,-0.458,0.317,-0.998,2.05,2.27,2.23,0.483,1.49,3.25,3.37,0.644,-0.341,0.574,0.422,-0.352,1.16,0.0615,2.26
CGAACCAGGTCATCCAGGACAGTGAATACATTGA,5.37,3.75,1,3.05,0.375,4.67,4.89,4.6,1.51,3.59,5.15,5.48,1.46,0.673,2.01,2.98,3.52,3.1,1.01,3.95
CGAACTAGGTCATTGACGGGACAGTGAATAGTAA,4.27,2.52,0.242,1.81,-0.0446,4.64,7.48,6.38,3.39,5.82,8.12,8.13,2.44,0.8,1.5,1.15,0.012,1.98,0.192,3.63
GGAACGAGGGCTTTCGAGTTGATAGCATGGCGAT,-0.242,-0.418,-0.465,-0.655,-0.894,-0.173,0.0484,-0.127,-0.533,-0.499,0.386,-0.141,-0.402,-0.448,-0.921,0.129,-0.343,0.0983,-0.868,-0.36
CAAACTAGGTCGCCGGAAGGTCAAAGTCCGCATG,3.54,4.14,2.85,3.54,0.401,4.61,5.39,4.95,2.29,4.13,6.5,6.56,2.57,0.739,3.61,4.72,0.959,5.67,0.693,3.94
GCGACTGGGGCATCTGCAGGTTACCATAACTTAA,-0.256,0.365,-0.281,1.41,-0.198,1.53,0.863,1.01,-0.39,0.715,3.92,2.96,-0.0823,-0.117,0.207,0.314,-0.507,0.637,-1.22,0.859
TAGCCTATGTCATGCGGGCCAGTATAGTGTCGGC,-0.542,-0.522,-0.975,-0.937,-0.855,-0.683,0.11,-0.476,-0.612,-0.433,-0.318,0.0427,-0.339,-0.807,-1.01,-0.639,-1.13,-0.718,-1.4,0.113
CCTCGGAGGACAACAGGAGGGCAGAGCTGCCAGA,-0.363,-0.203,-0.39,-0.91,-0.963,-0.724,-0.101,-1.25,-1.32,-1.32,-0.405,-0.306,-2.18,-1.69,-0.00297,-0.394,-0.631,-0.517,-0.328,1.73
ACTTACGGGTCAACGAGCTTATAGCACGCGTATA,6.23,3.9,0.0459,3.55,0.744,5.49,4.76,5.05,1.71,3.6,3.07,3.31,0.724,0.908,1.42,3.19,-0.152,4.16,0.825,4
AGAATCAGGTTATTAAGATCAGGGAATTGCGGTC,0.5,0.587,0.33,0.473,0.697,1.16,0.693,1.04,0.466,0.97,2.96,2.28,0.999,0.854,1.29,0.516,0.602,0.644,1.45,1
CCTACTGGGCCAAAAAGATCATTGATGCCGATAA,-0.2,-0.313,-0.155,-0.481,-0.601,0.11,0.525,0.504,-0.0196,0.372,3.14,2.44,-0.679,-0.158,0.38,-0.395,-0.298,-0.562,0.184,-0.239
ATATGTAGGTTAAGGGTCTTTCAGGTTGGTTCGC,1.3,1.7,0.812,1.77,0.832,4.62,8.46,8.05,6.71,8.67,7.78,7.16,1.06,1.67,2.46,1.45,1.1,1.64,1.86,1.55
TCTTGTAGATCAACAGGCGGTTAAGAAAGATCGA,0.118,0.174,-0.388,0.205,-0.307,0.615,-0.161,1.12,2.44,1.81,1.91,0.45,0.508,0.822,-0.291,0.038,-0.259,0.363,-0.0268,-0.0147
ATCGAAAGGTCGAAGGTGAGTGTACCCACCCGAA,4.5,3.39,0.164,2.8,0.755,4.8,4.86,4.69,2.15,3.8,-0.0432,2.32,1.7,0.661,1.79,3.07,0.136,4.01,-0.116,3.86
